PubChem BioAssay (NCATS)
Inconclusive results are not listed. A call without a number means that no potency is given here. A number with no mark means an inactive call. Activity calls are given as the source filed them. Calls follow the shape of the dose curve; as a rule, active = well fitted curve in the direction sought with a large enough effect; inconclusive = small, poorly fitted or top-dose-only effect, or another doubt; inactive = no such curve, though single readings can be large; an effect the other way counts as inactive or inconclusive.

What was measured:
[1] = biological target: Rap guanine nucleotide exchange factor 3 (Homo sapiens) (UniProt O95398); test: Confirmatory qHTS for antagonist of cAMP-regulated guanine nucleotide exchange factor 3 (EPAC1) (AID 1645880); settings: EPAC1 Rap1B-BODIPY-GDP exchange, fluorescence; activity, negative = inhibition: at 115 µM (top of the series); also: nearly all actives have a fitted effect of over 55% in size; also: potency is read from the fitted curve at half-maximal effect
Method in brief: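 Released BODIPY-GDP fluoresces less than Rap1-bound BODIPY-GDP; the signal is followed at 480/540 nm at 5-min intervals over 30 min, after 5 min at room temperature. Reactions contain 100 nM EPAC1, 250 nM RAP1B-BODIPY-GDP and 50 uM GDP; results are normalized to ATA and DMSO.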

[2] = biological target: Rap guanine nucleotide exchange factor 3 (Homo sapiens) (UniProt O95398); test: Confirmatory qHTS for agonist of cAMP-regulated guanine nucleotide exchange factor 3 (EPAC1) (AID 1645881);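 also: EPAC1 catalysed release of BODIPY-GDP from Rap1B seen as fluorescence loss; nearly all actives have a fitted effect of over 75% in size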
[3] = biological target: Rap guanine nucleotide exchange factor 4 (Homo sapiens) (UniProt Q8WZA2); test: Confirmatory qHTS for agonist of cAMP-regulated guanine nucleotide exchange factor 4 (EPAC2) (AID 1645884);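 also: nucleotide exchange releases bodipy-GDP from Rap1 and this lowers its fluorescence; nearly all actives have a fitted effect of over 65% in size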
[4] = biological target: Rap guanine nucleotide exchange factor 4 (Homo sapiens) (UniProt Q8WZA2); test: Confirmatory qHTS for antagonist of cAMP-regulated guanine nucleotide exchange factor 4 (EPAC2) (AID 1645885); also: nearly all actives have a fitted effect of over 25% in size; also: potency is read from the fitted curve at half-maximal effect
[5] = biological target: Rap guanine nucleotide exchange factor 3 (Homo sapiens) (UniProt O95398); test: Counterscreen qHTS for antagonist of cAMP-regulated guanine nucleotide exchange factor 3 (EPAC1) (AID 1645888)
Method in brief: (§1)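 Rap1B-BODIPY-GDP 250 nM + GDP 50 uM; cpds 7-pt, final 9.74 nM–152 uM (activator mode) or from 7.32 nM upwards (inhibitor mode); RT; FI 480/540 nm at 5 and 30 min, then ± cAMP, reread.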

[6] = biological target: Rap guanine nucleotide exchange factor 3 (Homo sapiens) (UniProt O95398); test: Counterscreen qHTS for agonist of cAMP-regulated guanine nucleotide exchange factor 3 (EPAC1) (AID 1645889); also: nearly all actives have a fitted effect of over 40% in size; also: potency is read from the fitted curve at half-maximal effect
Method in brief: as §1

Sequence of Rap guanine nucleotide exchange factor 4 (Homo sapiens) (Q8WZA2 whole entry, looked up): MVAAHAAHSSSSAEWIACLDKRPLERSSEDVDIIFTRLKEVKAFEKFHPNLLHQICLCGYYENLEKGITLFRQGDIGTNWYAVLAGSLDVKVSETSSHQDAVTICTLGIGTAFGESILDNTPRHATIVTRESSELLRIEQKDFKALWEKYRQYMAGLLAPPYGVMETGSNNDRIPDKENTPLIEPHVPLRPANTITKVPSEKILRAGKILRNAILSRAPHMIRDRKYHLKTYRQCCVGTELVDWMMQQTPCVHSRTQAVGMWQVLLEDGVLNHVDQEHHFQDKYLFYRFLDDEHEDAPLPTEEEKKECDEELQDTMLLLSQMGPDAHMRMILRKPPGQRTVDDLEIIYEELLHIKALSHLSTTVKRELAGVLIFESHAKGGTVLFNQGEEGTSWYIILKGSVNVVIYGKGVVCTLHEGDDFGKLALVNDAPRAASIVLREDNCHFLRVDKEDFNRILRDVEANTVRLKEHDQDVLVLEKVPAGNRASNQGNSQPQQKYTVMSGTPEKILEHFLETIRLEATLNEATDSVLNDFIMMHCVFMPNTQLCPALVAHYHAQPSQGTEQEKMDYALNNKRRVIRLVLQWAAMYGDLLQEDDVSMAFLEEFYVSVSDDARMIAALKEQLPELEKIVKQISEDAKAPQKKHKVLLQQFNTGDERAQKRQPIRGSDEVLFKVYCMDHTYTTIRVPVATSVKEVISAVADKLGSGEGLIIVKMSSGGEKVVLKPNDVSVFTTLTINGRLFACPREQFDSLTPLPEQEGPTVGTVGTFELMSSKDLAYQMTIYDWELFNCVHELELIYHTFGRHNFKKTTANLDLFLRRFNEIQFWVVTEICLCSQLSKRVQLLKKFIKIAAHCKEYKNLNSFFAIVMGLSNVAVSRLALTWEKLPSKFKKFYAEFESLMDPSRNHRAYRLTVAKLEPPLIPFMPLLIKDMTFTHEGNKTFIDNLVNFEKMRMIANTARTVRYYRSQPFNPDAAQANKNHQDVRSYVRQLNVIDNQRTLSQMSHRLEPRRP
Sequence of Rap guanine nucleotide exchange factor 3 (Homo sapiens) (O95398 whole entry, looked up): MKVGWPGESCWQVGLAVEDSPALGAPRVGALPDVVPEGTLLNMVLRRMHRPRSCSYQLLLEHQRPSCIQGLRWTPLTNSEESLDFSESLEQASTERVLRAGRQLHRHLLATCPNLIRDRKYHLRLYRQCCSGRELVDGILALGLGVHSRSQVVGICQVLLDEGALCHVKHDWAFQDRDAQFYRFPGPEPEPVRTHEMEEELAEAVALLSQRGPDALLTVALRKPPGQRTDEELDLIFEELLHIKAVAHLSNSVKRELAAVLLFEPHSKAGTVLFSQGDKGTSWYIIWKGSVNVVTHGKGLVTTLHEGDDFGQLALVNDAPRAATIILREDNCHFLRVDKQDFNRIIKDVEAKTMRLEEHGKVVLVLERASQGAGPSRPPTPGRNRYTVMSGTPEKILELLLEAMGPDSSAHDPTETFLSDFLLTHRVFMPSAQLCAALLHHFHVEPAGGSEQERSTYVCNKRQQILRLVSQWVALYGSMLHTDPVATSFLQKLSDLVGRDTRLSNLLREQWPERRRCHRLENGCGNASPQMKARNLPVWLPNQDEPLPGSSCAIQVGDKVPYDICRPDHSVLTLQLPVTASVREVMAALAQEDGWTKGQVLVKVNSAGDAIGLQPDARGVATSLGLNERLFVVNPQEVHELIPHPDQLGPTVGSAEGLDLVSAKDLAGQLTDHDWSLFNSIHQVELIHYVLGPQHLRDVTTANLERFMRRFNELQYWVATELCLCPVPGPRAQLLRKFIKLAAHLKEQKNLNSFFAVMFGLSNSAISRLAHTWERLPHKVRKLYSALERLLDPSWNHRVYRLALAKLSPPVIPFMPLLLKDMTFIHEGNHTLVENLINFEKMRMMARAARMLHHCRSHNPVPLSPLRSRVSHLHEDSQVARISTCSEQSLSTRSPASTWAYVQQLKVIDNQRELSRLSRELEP

| SMILES | Potency [1] | Potency [2] | Potency [3] | Potency [4] | Potency [5] | Potency [6] | activation [3] | activity change, negative = inhibition [5] | activation [6] |
| --- | --- | --- | --- | --- | --- | --- | --- | --- | --- |
| COc1cccc2c1OC1(C)CC2/C(=C(\C)O)C(=O)N1 (stereo not drawn) | inactive | inactive | inactive | inactive | inactive | inactive |  |  |  |
| COc1ccc(C2CC(c3cccs3)=NN2C(=O)c2ccco2)cc1OC (stereo not drawn) | inactive | inactive |  | inactive |  |  | 4.11% [at 17.1 µM, percent relative to cAMP agonist control] | -16.2% [at 30.8 µM] | 31.8% [at 30.8 µM] |
| CSCCC(NS(=O)(=O)c1ccc2c(c1)OCCO2)C(=O)N(C)Cc1ccc(F)cc1 (stereo not drawn) | inactive | inactive |  | inactive |  |  | 1.67% [at 17.1 µM, percent relative to cAMP agonist control] | -2.77% [at 30.8 µM] | 5.06% [at 30.8 µM] |
| COc1ccc(CCNC2CC(=O)N(CCc3ccc(OC)c(OC)c3)C2=O)cc1 (stereo not drawn) | inactive | inactive |  | inactive |  |  | 4.7% [at 17.1 µM, percent relative to cAMP agonist control] | -1.61% [at 30.8 µM] | 8.52% [at 30.8 µM] |
| O=C1NC(=S)S/C1=C\c1coc2ccc(O)cc2c1=O | 39.8 µM (active) | inactive |  | inactive |  |  | 11% [at 17.1 µM, percent relative to cAMP agonist control] | -13.4% [at 30.8 µM] | -0.252% [at 30.8 µM] |
| Cc1[nH]n(-c2ncc(-c3ccccc3)s2)c(=O)c1C(c1ccc(Br)cc1)C(C#N)C#N (stereo not drawn) | 12.6 µM (active) | inactive |  | inactive |  |  | 4.64% [at 17.1 µM, percent relative to cAMP agonist control] | -9.33% [at 30.8 µM] | 8.62% [at 30.8 µM] |
| COc1ccc(-n2c(SCC(=O)Nc3ccccc3OC)nc(O)cc2=O)cc1 | inactive | inactive |  | inactive |  |  | 4.67% [at 17.1 µM, percent relative to cAMP agonist control] | -3.75% [at 30.8 µM] | 2.02% [at 30.8 µM] |
| Cn1cccc1/C=C1\CCC/C(=C\c2cccn2C)C1=O | 75.7 µM (active) | inactive | inactive | 75.7 µM (active) | inactive | 39.8 µM (active) |  |  |  |
| COC(=O)c1cc(C#N)c(Oc2ccccc2OC)nc1C | inactive | inactive | inactive | inactive | inactive | inactive |  |  |  |
| O=C1COc2ccc(C(=O)COC(=O)c3ccc([N+](=O)[O-])cc3Cl)cc2N1 | inactive | inactive | inactive | inactive | inactive | inactive |  |  |  |
| C=C1CCN(C(Cc2ccccc2)C(=O)OC)S(=O)(=O)c2ccc(F)cc21 (stereo not drawn) | inactive | inactive |  | inactive |  |  | 11.5% [at 17.1 µM, percent relative to cAMP agonist control] | 2.02% [at 30.8 µM] | 14% [at 30.8 µM] |
| COc1ccc(NC(=O)CCCSc2nc(-c3ccco3)cc(C(F)(F)F)n2)cc1 | inactive | inactive | inactive | inactive | inactive | inactive |  |  |  |
| CCN1CCN(c2ccc(S(=O)(=O)N3CCCCC3)cc2NC(=O)C(C)Oc2ccc(F)cc2)CC1 (stereo not drawn) | inactive | inactive | inactive | inactive | inactive | inactive |  |  |  |
| O=C1C(=Cc2ccco2)CCC1=Cc1ccco1 | inactive | inactive | inactive | 60.1 µM (active) | inactive | inactive |  |  |  |
| CC(=O)Nc1sc(/C(C#N)=C\c2cccc(Cl)c2)nc1-c1ccc(C)cc1 | inactive | inactive |  | inactive |  |  | -17.2% [at 17.1 µM, percent relative to cAMP agonist control] | 148% [at 30.8 µM] | 23.7% [at 30.8 µM] |
| CCOc1cc(/C=C2\SC(=S)N(NS(=O)(=O)c3ccc(C)cc3)C2=O)ccc1O | 19 µM (active) | inactive | inactive | inactive | inactive | inactive |  |  |  |
| O=C(c1cc(-c2ccc(Cl)cc2)nc2ccccc12)N1CCC1 | inactive | inactive | inactive | inactive | inactive | inactive |  |  |  |
| COc1ccc(OC)c(NS(=O)(=O)c2cc3c4c(c2)CCN4C(=O)CC3)c1 | inactive | inactive | inactive | inactive | inactive | inactive |  |  |  |
| COc1ccc(C2CC(c3ccccc3OC(C)=O)=NN2C(C)=O)cc1 (stereo not drawn) | inactive | inactive | inactive | inactive | inactive | inactive |  |  |  |

| SMILES | Potency [1] | Potency [2] | Potency [3] | Potency [4] | Potency [5] | Potency [6] | activation [3] | activity change, negative = inhibition [5] | activation [6] |
| --- | --- | --- | --- | --- | --- | --- | --- | --- | --- |
| Cc1ccc(C2CC(=O)Oc3cc(C)c(Br)c(C)c32)cc1 (stereo not drawn) | inactive | inactive | inactive | 2.13 µM (active) | inactive | inactive |  |  |  |
| CC(Oc1ccc(Br)cc1)C(=O)NCC(c1cccs1)N1CCOCC1 (stereo not drawn) | inactive | inactive | inactive | inactive | inactive | inactive |  |  |  |
| N#Cc1c(-c2cccs2)nc(SCc2ccc(Cl)cc2)[nH]c1=O | 42.6 µM (active) | inactive | inactive | inactive | inactive | inactive |  |  |  |
| O=S(=O)(Nc1cc2nc3ccccc3nc2n1Cc1ccccc1)c1ccc(Cl)cc1 | 9.53 µM (active) | inactive | inactive | 37.9 µM (active) | inactive | inactive |  |  |  |
| COc1ccc(/C=N/Nc2nnc(C)n2N)cc1OC(C)=O | inactive | inactive | inactive | inactive | inactive | inactive |  |  |  |
| N#Cc1c(Nc2ccccc2)sc(C(=O)c2ccccc2)c1N | inactive | inactive |  | inactive |  |  | 9.46% [at 17.1 µM, percent relative to cAMP agonist control] | 13.4% [at 30.8 µM] | 19.9% [at 30.8 µM] |
| COc1cc(NS(=O)(=O)c2cc3[nH]c(=O)c(=O)[nH]c3cc2C)cc(OC)c1OC | inactive | inactive |  | inactive |  |  | 2.04% [at 17.1 µM, percent relative to cAMP agonist control] | -5.07% [at 30.8 µM] | 12.2% [at 30.8 µM] |
| O=C1C2CCCN2C(c2ccccc2F)N1c1cccc(Cl)c1 (stereo not drawn) | inactive | inactive |  | inactive |  |  | 0.711% [at 17.1 µM, percent relative to cAMP agonist control] | -15.2% [at 30.8 µM] | 9.98% [at 30.8 µM] |
| O=C(O)c1ccc(/C=N/NC(=O)c2ccc(CN3c4cccc5cccc(c45)S3(=O)=O)cc2)cc1 | 44.7 µM (active) | inactive |  | inactive |  |  | -4.21% [at 17.1 µM, percent relative to cAMP agonist control] | 3.17% [at 30.8 µM] | 13.7% [at 30.8 µM] |
| Cc1ccc(C)c(S(=O)(=O)Nc2ccc(C(=O)NCC(c3ccco3)N(C)C)cc2)c1 (stereo not drawn) | inactive | inactive |  | inactive |  |  | 5.83% [at 17.1 µM, percent relative to cAMP agonist control] | -1.62% [at 30.8 µM] | 6.54% [at 30.8 µM] |
| COc1ccccc1/C=C1\SC(=S)N(NS(=O)(=O)c2ccccc2)C1=O | 16.9 µM (active) | inactive | inactive | inactive | inactive | inactive |  |  |  |
| COc1ccccc1CCC(=O)Nc1cc(S(=O)(=O)N2CCCCC2)ccc1N1CCN(C)CC1 | inactive | inactive | inactive | inactive | inactive | 63.1 µM (active) |  |  |  |
| COc1cccc(-c2nc(SCC(=O)Nc3nc(-c4ccccc4)c(C)s3)[nH]c(=O)c2C#N)c1 | 75.7 µM (active) | inactive | inactive | inactive | inactive | inactive |  |  |  |
| COc1ccc(/C=N\NC(=O)c2cc3c(ccc4ccccc43)o2)cc1O | inactive | inactive |  | inactive |  |  | 5.26% [at 17.1 µM, percent relative to cAMP agonist control] | 0.0783% [at 30.8 µM] | 29.4% [at 30.8 µM] |
| COc1nc(C)cc(C)c1S(=O)(=O)c1ccc(Cl)cc1 | inactive | inactive |  | inactive |  |  | 6.22% [at 17.1 µM, percent relative to cAMP agonist control] | -12.6% [at 30.8 µM] | 27.8% [at 30.8 µM] |
| CCc1ccccc1N(C)S(=O)(=O)c1ccc2[nH]cc(C(=O)N3CCc4ccccc43)c(=O)c2c1 | inactive | inactive |  | inactive |  |  | -2.56% [at 17.1 µM, percent relative to cAMP agonist control] | -6.13% [at 30.8 µM] | 15.8% [at 30.8 µM] |
| CC(OC(=O)CC1CCCCC1)C(=O)Nc1ccc(S(N)(=O)=O)cc1 (stereo not drawn) | inactive | inactive |  | inactive |  |  | 2.89% [at 17.1 µM, percent relative to cAMP agonist control] | -10.1% [at 30.8 µM] | 15.8% [at 30.8 µM] |
| O=c1c2cc([N+](=O)[O-])cc([N+](=O)[O-])c2[nH]n1-c1ccccc1 | 35.5 µM (active) | inactive |  | inactive |  |  | 3.37% [at 17.1 µM, percent relative to cAMP agonist control] | -31.5% [at 30.8 µM] | 10.6% [at 30.8 µM] |
| C[C@H]1CN([C@@H](C)CO)C(=O)CCCn2cc(nn2)CO[C@@H]1CN(C)S(=O)(=O)c1ccc(-n2cccn2)cc1 | inactive | inactive | inactive | inactive | inactive | inactive |  |  |  |
